In PubChem BioAssay (NCI):
The panel holds about 83,000 compounds, 20% with a hit somewhere; the sample as a whole holds those more often.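 Activity criterion: percent growth below 10, measured after cells in 96-well plates were exposed to a single compound concentration for 48 hours.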 Values without a mark were called inactive. The source made the active and inactive calls.

System: HL-60(TB) leukemia
Test: NCI-60 one-dose screen, 48 h (100 = growth as untreated, 0 = no growth, -100 = all killed)
Settings: 10 µM unless noted

Compound | growth
C=C(C)[C@@H]1CC[C@]2(COS(C)(=O)=O)CC[C@]3(C)[C@H](CC[C@@H]4[C@@]5(C)CCCNC(C)(C)[C@@H]5CC[C@]43C)[C@@H]12 | 34.1%
NNc1nnc2nc(Nc3ccccc3)nc(Nc3ccc(S(N)(=O)=O)cc3)n12 | 108%
CCCCNNC(=O)c1ccc(-c2cccc(F)c2F)cc1 | 28.4%
Cc1cc(C(NC(=O)CCCCCNc2cccc3c2C(=O)N(C2CCC(=O)NC2=O)C3=O)c2cccnc2)c(O)c2ncccc12 (stereo not drawn) | -31% (active)
NC(N)=Nc1ccc(Oc2cccc(Nc3ccc(Cl)c(C(F)(F)F)c3)c2)cn1 | -68% (active)
C[C@@H](Nc1c(C#N)cnc2ccc(-c3cnc(Cl)c(NS(C)(=O)=O)c3)cc12)c1ccccc1 | -28.4% (active)
Cc1ccc(-n2cc(/C=N/NC(=O)c3ccncc3)c(-c3ccc(S(C)(=O)=O)cc3)n2)cc1 | 76.4%
COc1cc(-c2nc3ccc(-c4nnc(SCC(=O)Nc5ccc(C(C)=O)cc5)o4)cc3[nH]2)cc(OC)c1OC | 104%
COc1cccc(N2CCN(c3ncnc4c3[nH]c3ccc(F)cc34)C[C@@H]2C)c1 | -38.8% (active)
Clc1ccc2c(NCCCN3CCOCC3)c3oc4ccccc4c3nc2c1 | 37.9%
CCC(=O)Nc1cc(Nc2cc(NC3CC3)n3ncc(C#N)c3n2)ccc1C | 5.84% (active)
O=C1CC(=O)N2CSCN(C(c3ccccc3)c3nc4ncncc4[nH]3)C2=N1 (stereo not drawn) | 118%
Cn1cc(C2=C(c3coc4cc(Br)ccc34)C(=O)NC2=O)c2ccccc21 | 44.5%
